Results as given in the supplement of paper PMC3545927.
Some of the results follow. The hit rate among all sequences tested is not known here.

Biological target: furin, P09958
Assay: furin cleavage Z-score vs untreated control; higher = more cleavage, active = 3.5 or more, inactive = 1 or less, 8 variable residues between constant flanks
Outline: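 Furin cleavage was scored on 8-mer peptides joined to a cDNA oligonucleotide and bound to magnetic beads at the N-terminus. Digestion with purified furin (1:10 enzyme:substrate, 0.01 ml, 50 mM HEPES pH 7.5, CaCl2, NaCl) lasted 7.5, 15 or 30 min. Freed DNA was tagged with adapters by PCR, sequenced and counted; the cleavage Z-score is the lowess-adjusted log count versus furin-free reactions, scaled by median absolute deviation.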

Sequence of furin, P09958 (P09958 whole entry): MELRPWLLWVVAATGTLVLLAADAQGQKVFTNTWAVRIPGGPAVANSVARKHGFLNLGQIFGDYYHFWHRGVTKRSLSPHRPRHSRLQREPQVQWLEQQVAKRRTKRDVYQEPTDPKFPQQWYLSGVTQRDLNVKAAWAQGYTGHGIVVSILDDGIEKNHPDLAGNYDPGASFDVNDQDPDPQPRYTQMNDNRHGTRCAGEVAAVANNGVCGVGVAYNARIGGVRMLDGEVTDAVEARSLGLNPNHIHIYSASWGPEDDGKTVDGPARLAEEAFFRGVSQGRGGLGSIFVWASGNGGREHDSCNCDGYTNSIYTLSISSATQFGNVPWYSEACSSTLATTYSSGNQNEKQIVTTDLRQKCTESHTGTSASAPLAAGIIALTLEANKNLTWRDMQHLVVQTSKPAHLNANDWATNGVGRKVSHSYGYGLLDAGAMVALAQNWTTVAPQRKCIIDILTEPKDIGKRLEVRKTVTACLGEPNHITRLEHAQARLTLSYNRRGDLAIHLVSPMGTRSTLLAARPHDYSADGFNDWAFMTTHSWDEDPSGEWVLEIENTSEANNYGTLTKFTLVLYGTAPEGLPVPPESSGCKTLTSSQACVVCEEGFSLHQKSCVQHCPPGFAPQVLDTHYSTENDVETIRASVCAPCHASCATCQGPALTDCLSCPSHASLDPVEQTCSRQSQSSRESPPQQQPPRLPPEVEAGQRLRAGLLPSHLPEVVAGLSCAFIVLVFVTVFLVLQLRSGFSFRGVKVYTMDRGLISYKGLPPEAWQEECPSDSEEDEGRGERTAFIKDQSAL

| Sequence | furin cleavage Z-score (7.5 min) | furin cleavage Z-score (15 min) | furin cleavage Z-score (30 min) |
| --- | --- | --- | --- |
| CAVVCGSMSYAGNASASA [HC82] | -0.0603 (inactive) | -1.58 (inactive) | 0.38 (inactive) |
| CALRYRHKRIAGNASASA [FS-1541] | 6.08 (active) | 8.2 (active) | 8.94 (active) |
| CARFHRACRLAGNASASA [FS-1257] | -0.645 (inactive) | -0.00567 (inactive) | -0.322 (inactive) |
| CALRYRHKRLAGNASASA [FS-1542] | 9.71 (active) | 11.6 (active) | 9.65 (active) |
| CALRDYIPRIAGNASASA [FS-1464] | -0.691 (inactive) | -1.05 (inactive) | -0.313 (inactive) |
| CAYCLSTGCVAGNASASA [HC997] | -1.15 (inactive) | 0.0405 (inactive) | -1.03 (inactive) |
| CASWERPRRPAGNASASA [FS-876] | -1.15 (inactive) | -0.626 (inactive) | 0.927 (inactive) |
| CAWGRRKARMAGNASASA [FS-1437] | 8.17 (active) | 11.8 (active) | 9.74 (active) |
| CALKRRDRRMAGNASASA [FS-1227] | 12 (active) | 13.4 (active) | 10.3 (active) |
| CAYCLRKRRMAGNASASA [FS-1664] | 8.61 (active) | 9.15 (active) | 7.84 (active) |
| CAQGCRKDRGAGNASASA [FS-77] | -1.71 (inactive) | 0.374 (inactive) | -0.248 (inactive) |
| CAYPNRPDRPAGNASASA [FS-110] | -0.325 (inactive) | 0.955 (inactive) | 0.00762 (inactive) |
| CAACLRKLGVAGNASASA [HC1614] | -0.73 (inactive) | -0.95 (inactive) | 1.04 |
| CATKKRPRRMAGNASASA [FS-1171] | 7.17 (active) | 8.34 (active) | 8.69 (active) |
| CAFERRSFETAGNASASA [FS-2390] | -1.51 (inactive) | -1.58 (inactive) | -0.598 (inactive) |
| CAGMVSKGWRAGNASASA [HC669] | -0.876 (inactive) | 0.139 (inactive) | -1.14 (inactive) |
| CAVIIKLGALAGNASASA [HC629] | 0.217 (inactive) | -0.103 (inactive) | 0.349 (inactive) |
| CASWPCSAHLAGNASASA [HC2488] | 0.993 (inactive) | 0.675 (inactive) | 1.37 |
| CADSEVVTSTAGNASASA [HC2297] | -0.913 (inactive) | 1.6 | 0.0245 (inactive) |
| CAYLVTRHADAGNASASA [HC726] | -0.934 (inactive) | -0.697 (inactive) | -0.629 (inactive) |
| CAMLKRFARMAGNASASA [FS-1036] | 9.66 (active) | 12.7 (active) | 9.59 (active) |
| CAAKRRPRRMAGNASASA [FS-1302] | 7.77 (active) | 7.84 (active) | 6.56 (active) |
| CAYPPKPCGIAGNASASA [HC405] | -0.254 (inactive) | 1.24 | -0.00218 (inactive) |
| CAMEECTQHLAGNASASA [HC36] | 1.8 | 0.851 (inactive) | 0.876 (inactive) |
| CAAAQLAAPGAGNASASA [HC1069] | 0.864 (inactive) | -0.982 (inactive) | -0.549 (inactive) |

| Sequence | furin cleavage Z-score (7.5 min) | furin cleavage Z-score (15 min) | furin cleavage Z-score (30 min) |
| --- | --- | --- | --- |
| CAAVCCSMSYAGNASASA [HC1983] | -0.929 (inactive) | -0.792 (inactive) | 0.279 (inactive) |
| CARSRRLQQRAGNASASA [FS-2090] | -1.41 (inactive) | -1.28 (inactive) | -0.156 (inactive) |
| CARTRRYYLSAGNASASA [FS-3112] | -0.7 (inactive) | 2.33 | 1.85 |
| CARTRREAPRAGNASASA [FS-2096] | 11.6 (active) | 11.4 (active) | 9.47 (active) |
| CARTRRYTLFAGNASASA [FS-2191] | 2.37 | 3.82 (active) | 4.23 (active) |
| CARSRRSEERAGNASASA [FS-3237] | 6.2 (active) | 7.41 (active) | 5.66 (active) |
| CARSQRSEERAGNASASA [FS-2813] | -1.38 (inactive) | -0.785 (inactive) | 0.605 (inactive) |
| CARTRRPGEPAGNASASA [FS-2835] | -0.179 (inactive) | 0.383 (inactive) | 0.174 (inactive) |
| CARFRRQDVRAGNASASA [FS-2665] | 3.01 | 3.49 | 4.11 (active) |
| CAAETTVRLRAGNASASA [HC927] | 0.749 (inactive) | -0.382 (inactive) | 0.0108 (inactive) |
| CARCVRICSKAGNASASA [FS-2899] | 1.54 | -0.229 (inactive) | -0.326 (inactive) |
| CASYPCSAHLAGNASASA [HC2489] | 0.414 (inactive) | -1.17 (inactive) | 1.74 |
| CATFALWRVSAGNASASA [HC1200] | -1.06 (inactive) | -0.9 (inactive) | -0.368 (inactive) |
| CAVLCCSMSYAGNASASA [HC2005] | 0.0781 (inactive) | 1.47 | 0.67 (inactive) |
| CARERRSEEPAGNASASA [FS-1890] | -0.884 (inactive) | 3.45 | 0.678 (inactive) |
| CARFRRAANRAGNASASA [FS-1702] | 7.75 (active) | 10.5 (active) | 7.34 (active) |
| CARSRRQDVRAGNASASA [FS-2818] | 1.35 | 3.52 (active) | 2.66 |
| CARFRRSETPAGNASASA [FS-1854] | 6.5 (active) | 5.93 (active) | 5.18 (active) |
| CATFHKAEYRAGNASASA [EK4] | -1.71 (inactive) | -2.3 (inactive) | -0.599 (inactive) |
| CARRFRSVPRAGNASASA [FS-2369] | -0.464 (inactive) | 0.0993 (inactive) | 0.454 (inactive) |
| CARFRRSVPRAGNASASA [FS-2667] | 8.62 (active) | 7.98 (active) | 7.02 (active) |
| CARSRRRSGRAGNASASA [FS-3094] | 1.03 | 0.486 (inactive) | 1.5 |
| CADFVRSITPAGNASASA [FS-1878] | -0.721 (inactive) | -0.817 (inactive) | -2.11 (inactive) |
| CARFYRYMGRAGNASASA [FS-2141] | 0.0635 (inactive) | 0.964 (inactive) | -0.333 (inactive) |
| CARFRKAYKPAGNASASA [FS-2926] | 0.349 (inactive) | -0.617 (inactive) | -0.661 (inactive) |
